This is an account of results in PubChem BioAssay (NCI).

This is part of a sample that, as a whole, favours compounds with a hit. Of some 83,000 tested, about 20% had one in any assay.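 Each cell line was grown in a 96-well plate and treated with one concentration of compound for 48 hours. Values below 10 were considered active.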 Values without a mark were called inactive. Active and inactive are the calls of the source.

One assay deals with HCT-15 colon. In words: NCI-60 one-dose screen, 48 h (100 = growth as untreated, 0 = no growth, -100 = all killed). To be noted: 10 µM unless noted.
Take `CCN(CC)CCOc1ccc(-c2c(-c3ccccc3)c(=O)oc3ccccc23)cc1`: the growth was 72.2%.

For the compound `COc1ccc2c(O)c(/C=C3\N=Nc4ccccc43)oc2c1C[C@@H]1CCNC[C@H]1F`, the growth is 6.86% (active).

As to `COc1cc(OC)cc(C2=C3CC[C@@H]4[C@H](CC[C@]5(C)C(=O)CC[C@@H]45)C3=CC3C(O)c4cccnc4N4C(=O)COC234)c1` (some centres undefined), the growth was 100%.

For `CC(=O)N1N=C(c2ccc(Nc3nc(Nc4ccc(Cl)cc4)nc(Nc4ccc(Cl)cc4)n3)cc2)CC1c1ccco1` (centres undefined), the growth was 85.7%.

Take `CCS/C(Nc1ccccc1)=C(\C#N)C(=O)N/N=C/c1ccc(Cl)cc1Cl`: the growth is 19.9%.

For `CCOC(=O)C(=Cc1cccc(Cl)c1)C(=O)OCC`, the growth is -51.1% (active).

Consider `CN[C@]12CC3(C=CC(=O)C=C3)O[C@@]1(Cc1ccc(OC)cc1)N(C)C(=O)N2`, for which the growth was 4.25% (active).

In another assay the test system is HT29 colon. Described as above. The settings on record: 10 µM unless noted.
Consider `Cn1cc(-c2csc(-c3ccc(Cl)cc3)n2)c2cccnc21`, for which the growth is -70.3% [100 µM] (active).

As for `COc1cc(-c2nc(SCCC(C)C)nc(Nc3ccccc3Cl)c2C#N)cc(OC)c1OC`, the growth is 89.1%.

For the compound `CCn1c(=S)[nH]c2c(=O)n(C)c(=O)n(C)c21`, the growth was 112%.

As to `c1ccc(CNc2c3ccccc3nc3ccccc23)cc1`, the growth was 19%.

`COCCn1c(-c2csc(-c3cn(C)c4ccc(OC)cc34)n2)cc2cccnc21`: the growth was 5% (active).

Turning to `CCOC(=O)CSc1ncnc2c1c(-c1ccccc1)c(-c1ccccc1)n2-c1ccc(C)cc1`, the growth was 63.9%.

`COc1cc2oc(-c3cccc(NC(=O)c4cccc(Br)c4)c3)cc(=O)c2c(OC)c1OC`: the growth was 34.7%.

Take `Cc1ccc(Cl)cc1Nc1nc(C(F)(F)F)ccc1C(=O)N/N=C/c1cccnc1`: the growth is 34.6%.

For the compound `Cn1c(=O)c2c(nc(NC3=NS(=O)(=O)c4ccccc43)n2CC(=O)N2CCc3ccccc32)n(C)c1=O`, the growth is 101%.

With `Cc1cccc(Cl)c1NC(=O)c1ccc2nc(NC(=O)NCCN(C)C)sc2c1`, the growth is 80.1%.

Turning to `CCOC(=O)c1c(C)nc2c(c1N)CC(=O)N2Cc1cc(F)cc(Cl)c1`, the growth was 77.1%.

Take `COC(C(=O)[C@@H](O)[C@@H](C)O)[C@@H]1Cc2cc3cc(O[C@H]4C[C@@H](O[C@H]5C[C@@H](O)[C@H](O)C(C)O5)[C@H](O)C(C)O4)cc(O)c3c(O)c2C(=O)[C@H]1O[C@H]1C[C@@H](O[C@H]2C[C@@H](O[C@H]3C[C@@H](OC)[C@H](O)C(C)O3)[C@@H](O)C(C)O2)[C@H](O)C(C)O1` (some centres undefined): the growth was 34.9%.

With `CN([O-])c1nc(N(C)[O-])nc(N2CCOCC2)n1.CN([O-])c1nc(N(C)[OH2+])nc(N2CCOCC2)n1.[Fe+3]`, the growth was 102% [100 µM].

As to `CCOP(=O)(OCC)c1nc(-c2ccccc2)oc1NCc1cccnc1`, the growth was 111%.

For the compound `CCn1c(SCC(=O)c2ccc(Br)cc2)nnc1-c1ccncc1`, the growth is 107%.

`CCCCNc1ccc(C#N)c(OCCN(CC)CC)c1`: the growth was 94.7%.

For the compound `N#Cc1c(-c2ccc(Cl)cc2)nc(NN=Cc2cccc(O)c2)nc1N1CCOCC1`, the growth is 69.8%.

For the compound `CS(=O)(=O)Nc1cc(-c2ccc3ncnc(Nc4c(Cl)ccc5c4OCO5)c3c2)cnc1Cl`, the growth was -12.9% (active).

As to `Fc1cccc(CNc2c3ccccc3nc3ccccc23)c1F`, the growth was 29.1%.

For the compound `COC(=O)CNC(=O)[C@H](Cc1ccccc1)NCc1ccncc1`, the growth is 86.6%.

For the compound `O=C(NCCCN1CCOCC1)c1cccc(N2C(=O)/C(=C/c3ccc(F)cc3)SC2=S)c1`, the growth was 108%.

Consider `O=[N+]([O-])/C(=C/C=C/c1ccccc1)c1ccccc1`, for which the growth is 26.9%.

As for `Cn1cc(-c2csc(-c3c[nH]c4ccc(Br)cc34)n2)c2cnccc21`, the growth is -70% (active).

`C=C(C)[C@@H]1CC[C@]2(C(=O)N3CCN(C)CC3)CC[C@]3(C)[C@H](CC[C@@H]4[C@@]5(C)CC(=C/c6ccncc6)/C(=N/O)C(C)(C)[C@@H]5CC[C@]43C)[C@@H]12`: the growth is 41.1%.

On to `COc1cc(N2C(=O)[C@H](O)C2c2ccc(SC)cc2)cc(OC)c1OC` (some centres undefined), for which the growth was -14.5% (active).

As for `CCCCC(=O)c1ccco1`, the growth is 103%.

On to `C=C(C)[C@@H]1CC[C@]2(C)[C@H](CC=C3[C@@H]4[C@H](C)[C@@H](C)CC[C@]4(CO)CC[C@]32C)[C@@]1(C)CCCN`, for which the growth was -44.5% (active).
